Structures are written as SMILES. Among all 52,000 compounds or so, about 4,300 (8.3%) were called active. This excerpt belongs to a sample that is enriched for actives. A number with no mark means an inactive call. Cut-off read from the data, not from the text of the source: active = survival mostly below about 52% (no sharp cut-off); inactive = mostly above about 56%.

From PubChem BioAssay AID463173 (ICCB-Longwood Screening Facility, Harvard Medical School, 2010) come the findings set out here.

The assay relates to DeltatarO mutant. The experiment in a line: S. aureus survival, RN4220 and DeltatarO strains – OD600, teichoic acid synthesis inhibitors, primary screen (AID 463173). The settings on record: S. aureus RN4220 wild type/DeltatarO growth, OD600, 18 h, stronger effect = lower value, screened at 18.75 µg/mL (by protocol).
Take `CCOC(=O)c1ccc(NS(=O)(=O)c2ccc3c(c2)OCCO3)cc1`: the survival was 74%.

For the compound `COCCNC(=O)c1cc(-c2cccc(Cl)c2)on1`, the survival was 134%.

Consider `Cc1nn(-c2ccccc2)c2sc(C(=O)NN=C3CCCC3)cc12`, for which the survival is 109%.

Take `CCC1CN(C(=O)NCc2cccc(OC)c2)c2ccccc2O1` (stereo not given): the survival was 62%.

On to `CCOC(=O)c1cc2c(=O)n3ccccc3nc2n(CCCOC)c1=NC(=O)c1cc2ccccc2o1`, for which the survival was 65%.

Take `Cc1ccccc1-c1nnc(SCC(=O)N2CCCCC2)o1`: the survival was 64%.

As to `O=C(Cn1c(-c2ccccc2)noc1=O)Nc1cccc(Cl)c1Cl`, the survival was 98%.

Consider `COc1ccc(NC(=O)c2ccco2)cc1NC(=O)c1cccc(F)c1`, for which the survival is 89%.

Consider `O=C(COc1ccc(Cl)cc1)Nc1nnc(S(=O)(=O)N2CCc3ccccc32)s1`, for which the survival is 6% (active).

As to `CN(C)c1cccc(C(=O)Nc2ccc(-c3nc4ccccc4s3)cc2)c1`, the survival is 106%.

As to `Oc1ccc(NCc2ccccc2OCc2ccccc2)cc1`, the survival was 61%.

As to `CCOc1ccc2nc(N3CCC(C(=O)Nc4ccccc4CC)CC3)sc2c1`, the survival is 70%.

With `O=C(NCc1ccccc1)C(=O)NCC(c1cccs1)S(=O)(=O)c1cccs1` (stereo not given), the survival is 91%.

Regarding `CCN(c1ccccc1)S(=O)(=O)c1nnc(NC(=O)C2CCCCC2)s1`, the survival was 48% (active).

For `CC(C)CCNC(=O)CCC(=O)N1Cc2ccccc2Oc2ncccc21`, the survival is 55%.

For `COc1ccc(CNC(=O)c2cnc3sc(N4CCCCCC4)nn3c2=O)cc1`, the survival is 101%.

Consider `Cc1cccc(NC(=O)c2sc(-n3nc(C)c(CCC(C)C)c3C)nc2C)c1`, for which the survival was 53%.

Turning to `COc1ccc(CCNC(=O)CSc2cn(CCNC(=O)c3c(F)cccc3F)c3ccccc23)cc1OC`, the survival is 79%.

For the compound `CCOc1ccccc1NC(=O)CSc1ncc2c(n1)-c1ccccc1N(CC)S2(=O)=O`, the survival is 92%.

Turning to `CC(C)Oc1ccc(CNC(=O)Cc2ccc(NC(=O)N3CCSc4ncccc43)cc2)cc1`, the survival is 102%.

For the compound `O=C1CS(=O)(=O)C2(C(=O)N(Cc3ccc(F)cc3)c3ccccc32)N1c1cccc(C(F)(F)F)c1` (stereo not given), the survival is 124%.

`Cc1cccc(-c2noc(-c3ccc(N4CCN(C)CC4)c([N+](=O)[O-])c3)n2)c1`: the survival was 22% (active).

Regarding `CCc1ccccc1N1CC(c2nc3ccccc3n2CC(C)C)CC1=O` (stereo not given), the survival is 78%.

Take `COc1ccc2oc(=O)c(-c3nc(-c4ccc(C)c(C)c4)cs3)cc2c1`: the survival was 91%.

On to `CCOc1ccccc1NC(=O)CN1C=NS(=O)(=O)c2ccccc21`, for which the survival was 72%.

On to `Cc1cccc(CCNC(=O)CCc2c(C)nc3c(c(C)nn3-c3ccccc3)c2C)c1`, for which the survival was 48% (active).

For the compound `CCC(=O)N1c2ccc(S(=O)(=O)CCC(=O)N3CCN(c4cc(C)ccc4C)CC3)cc2CC1C` (stereo not given), the survival was 85%.

For `Cc1cc2oc(C(=O)N(Cc3ccc(N(C)C)cc3)CC3CCCO3)c(C)c2cc1Cl` (stereo not given), the survival is 65%.

For the compound `COc1cccc(C(=O)NCC(c2ccc(N(C)C)cc2)N2CCCC2)c1OC` (stereo not given), the survival was 94%.

Take `COc1cccc(NC(=O)c2oc3ccccc3c2NC(=O)c2ccc(C(F)(F)F)cc2)c1`: the survival is 60%.

For `Cc1ccc(NC(=O)CN(C)S(=O)(=O)c2ccc3c(c2)CCC(=O)N3)c(C)c1`, the survival was 85%.

For the compound `CCOC(=O)c1nnc2c(-c3ccc(Cl)cc3)c(C)nn2c1C`, the survival is 49%.

`COc1ccc(S(=O)(=O)N(CCc2ccccc2)CC(=O)Nc2cc(C)ccc2C)cc1`: the survival was 48%.

Regarding `CCCc1nnc(NC(=O)c2cc(=O)c3cc(Cl)ccc3o2)s1`, the survival was 43% (active).

In the case of `Cc1ccc(S(=O)(=O)Nc2cccc(-c3ccc(N4CCCCC4)nn3)c2)s1`, the survival is 76%.

`CCCCCc1ccc(-c2ccc(C(=O)Oc3ccc(C(=O)OC)cc3)cc2)nc1`: the survival is 71%.

In the case of `CCN(C(=O)Cn1cnc2c1c(=O)n(C)c(=O)n2C)c1ccccc1C`, the survival was 87%.

As to `CCOc1ccc(OCC)c(NC(=O)C2CCCN(S(=O)(=O)c3ccc(C)cc3)C2)c1` (stereo not given), the survival is 60%.

`O=C(CSc1nncn2c1cc1occc12)Nc1ccc(F)c(Cl)c1`: the survival was 65%.

With `COc1ccc(N(C(=O)c2snc(C(N)=O)c2N)C(C(=O)NCc2ccc(F)cc2)c2ccc(C)o2)c(OC)c1` (stereo not given), the survival is 67%.

In the case of `CCCN(CCC)CN1C(=O)S/C(=C/c2ccc(N(CC)CC)cc2)C1=O`, the survival was 68%.

In the case of `Cc1ccc2c(Sc3ccccc3)c(C(=O)NCc3ccccc3F)[nH]c2c1`, the survival is 90%.

As to `COc1ccc(OCc2ccc(-c3nc(C#N)c(N4CCN(C)CC4)o3)o2)cc1`, the survival was 52%.

With `Cc1ccccc1NC(=O)Nc1cccs1`, the survival was 94%.

Turning to `CCOc1ccccc1CNCc1cccn1-c1nnc(N2CCN(c3ccccc3)CC2)s1`, the survival was 47% (active).

With `Cc1ccc2c(c1)C(c1ccccc1)N(C(=O)Cc1ccc(F)cc1)CC(=O)N2` (stereo not given), the survival was 55%.

With `Cc1cccc(Cc2c(C)nc3nc(SCC(=O)NC4CCCCC4)nn3c2C)c1`, the survival is 40% (active).

As to `CCOC(=O)c1ccccc1NC(=O)Cn1ccn2nc(-c3ccc(OCC)cc3)cc2c1=O`, the survival was 115%.

Consider `CCOc1ccccc1CNC(=O)CN1C(=O)C2CCCCN2c2ccc(C(=O)N(C)C)cc21` (stereo not given), for which the survival is 120%.

For `CC(C)(C)c1ccc(C(=O)NCC(c2ccco2)S(=O)(=O)c2ccc(F)cc2)cc1` (stereo not given), the survival is 126%.

For the compound `CCCCN1C(=O)C(O)(c2c[nH]c3ccccc23)c2cc(Br)ccc21` (stereo not given), the survival is 50%.

`CCOc1cc(/C=C(\C#N)C(=O)Nc2ccc(OC)cc2)ccc1OCc1cc(=O)n2nc(CC)sc2n1`: the survival is 55% (active).

In the case of `O=C(CCCN1C(=O)c2cccnc2Oc2ccc(Cl)cc21)NCc1ccc(F)cc1`, the survival was 90%.

In the case of `COc1ccccc1N1CCN(S(=O)(=O)c2c(C)sc3ncn(CC(=O)N(C)c4ccc(C(C)C)cc4)c(=O)c23)CC1`, the survival was 67%.

On to `CCC(Oc1ccccc1)C(=O)Nc1cccc(OCc2cc(=O)n3cccc(C)c3n2)c1` (stereo not given), for which the survival was 128%.

For the compound `O=C(NCc1ccccc1)C(=O)Nc1ccc2nc3n(c(=O)c2c1)CCCCC3`, the survival was 88%.

Consider `CCc1ccc(-c2nc(CSCC(=O)NCc3ccccc3OC)c(C)o2)cc1`, for which the survival was 62%.

As to `Cc1cc(C(=O)Nc2cccc(C)c2C)c2c(C)nn(-c3cccc(F)c3)c2n1`, the survival is 94%.

Turning to `COC(=O)c1cc2sccc2n1Cc1nc(-c2ccc(C)cc2)oc1C`, the survival was 28% (active).

`COc1ccc(CNc2nc(-c3ccco3)nn2S(=O)(=O)c2ccc(Cl)cc2)cc1OC`: the survival is 61%.

As for `O=C1CC(c2nc3ccccc3[nH]2)CN1c1cccc(Cl)c1` (stereo not given), the survival is 81%.

In the case of `Cc1ccccc1CNC(=O)Nc1ccc2c(c1)N(C)C(=O)c1ccccc1S2`, the survival was 63% (active).

Take `CCOC(=O)c1c(C)oc2nc(C)nc(NCCc3ccc(OC)c(OC)c3)c12`: the survival was 94%.

Turning to `CCOc1ccccc1-c1cc(C(=O)N/N=C(\C)c2ccco2)[nH]n1`, the survival was 85%.

As for `COc1ccc(Nc2cc(C(=O)NCCCN3CCN(c4ccccc4F)CC3)c3ccccc3n2)c(OC)c1`, the survival was 48% (active).

For `CCN(CC)S(=O)(=O)c1nnc(NC(=O)c2ccccc2Cl)s1`, the survival is 70%.

With `O=C(Nc1ccc(C(=O)N2CCN(c3ccc(F)cc3)CC2)cc1)c1nsc2ccccc12`, the survival was 81%.

Regarding `CCCSc1ncnc2c1c(-c1ccccc1)cn2-c1ccccc1OC`, the survival was 2% (active).

For the compound `COc1cccc(CN(C(=O)c2ccc(C(C)(C)C)cc2)C2CCS(=O)(=O)C2)c1` (stereo not given), the survival is 70%.

As to `CCCOc1ccc(C(=O)Nc2ccc3oc(-c4ccncc4)nc3c2)cc1`, the survival is 62%.

Consider `Cc1ccc2nc(-c3cccc(Cl)c3)c(Nc3ccc4c(c3)OCO4)n2c1`, for which the survival is 75%.

`O=C(Cn1cc(SCc2ccc(Br)cc2)c2ccccc21)N1CCCCC1`: the survival was 80%.

For the compound `Cc1cccc(NC(c2nnc(-c3ccccc3)o2)c2ccc(F)cc2Cl)c1C` (stereo not given), the survival is 61%.

In the case of `COc1ccc(-c2nnc(SCC(=O)NCc3ccc(C)cc3)nc2-c2ccc(OC)c(OC)c2)cc1OC`, the survival was 76%.

As to `Cc1ccc(CNC(=O)c2cc3c(s2)-c2ccccc2SC3)cc1`, the survival was 94%.

Consider `Cc1cc(-c2nc3ncccc3o2)ccc1NC(=O)COc1ccc(C(C)(C)C)cc1`, for which the survival is 32% (active).

For `CC(=O)c1ccc(N2CCN(c3nc4ccccc4c4nc(-c5cccc(C)c5)nn34)CC2)cc1`, the survival was 41% (active).

For `CN(C)c1oc(-c2ccc(COc3ccccc3)o2)nc1C#N`, the survival is 39% (active).

Regarding `CC1=C(c2ccc(C)cc2)S(=O)(=O)N(Cc2ccc(C(=O)NCc3ccccc3)cc2)C1=O`, the survival was 81%.

On to `COCCNC(=O)c1ccc2c(=O)n(CCOC)c(SCC(=O)c3c[nH]c4ccccc34)nc2c1`, for which the survival is 17% (active).

Regarding `Cc1ccc(NC(=O)NCc2ccc3c(c2)CCN3C(=O)c2ccccc2)c(Cl)c1`, the survival was 82%.

In the case of `COC(=O)c1c(NC(=O)c2nc(SCc3ccc(C)cc3)ncc2Cl)sc2c1CCCC2`, the survival is 46% (active).

`CCSc1nnc2c(n1)OC(c1ccc(OC)cc1OC)N(C(C)=O)c1ccccc1-2` (stereo not given): the survival was 58% (active).

In the case of `Cc1ccc(-n2ncc(C(=O)NCCCN3CCCCC3)c2C2CCN(C(=O)OC(C)(C)C)CC2)c(C)c1`, the survival was 46% (active).

Regarding `Cc1ccc(NC(=O)CCSCCc2ccccn2)cc1`, the survival was 93%.

With `CCN(C(=O)Cn1nc(Cc2ccncc2)c2ccccc2c1=O)c1cccc(Cl)c1`, the survival was 83%.

Take `COCCNS(=O)(=O)c1ccc(S(=O)(=O)N2CCCCC2)cc1`: the survival is 103%.

For the compound `COc1ccc(Cn2c(CCC(=O)NCc3cccc(Cl)c3)nc3cccnc32)cc1`, the survival was 129%.

Take `O=C(CN1C(=O)COc2ccc(S(=O)(=O)NC3CCCC3)cc21)NCc1ccccc1Cl`: the survival is 80%.

Take `CCc1ccc(C(=O)c2cn(CC(=O)Nc3ccc(OC)cc3)c3cc4c(cc3c2=O)OCO4)cc1`: the survival is 81%.

As for `CCOc1ccc(-c2cc(NC(=O)c3cccc(Cl)c3)c(C(=O)OC)s2)cc1`, the survival is 77%.

As for `COc1cccc(-n2c(=O)c3c(C)c(C)sc3n(CC(=O)NCCc3ccc(OC)c(OC)c3)c2=O)c1`, the survival is 94%.

For the compound `CC1=Nc2cc(C(=O)NC3CCCC3)ccc2Sc2ccc(C)cc21`, the survival is 59%.

Regarding `Cc1ccc(Cl)cc1N1CCN(C(=O)c2cc(S(=O)(=O)N3CCCCC3)cn2C)CC1`, the survival was 83%.

For `CC(C)c1ccc(NC(=O)CS(=O)(=O)c2cccc3nsnc23)cc1`, the survival was 78%.
